Compounds with a hit are over-represented: about 1.9% of the library has one in this group of screens.
RXFP1 antagonist: qHTS Assay for Antagonists of the Relaxin Receptor RXFP1 | Relaxin receptor 1 (Homo sapiens), Q9HBX9 | HEK293-RXFP1, relaxin-stimulated cAMP HTRF, 30 min; active compounds read low | activity change, negative = inhibition, % at 57.5 µM | 350,000 tested, 0.59% active;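 active means activity change of -60% or lower, but not beyond a set lower limit; inconclusive means change between -60% and -40%, or beyond the set limit; inactive means change above -40%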; further: on the % scale 0 is the no-effect control and ±100 the full control effect
Target sequence (Q9HBX9 whole entry, looked up): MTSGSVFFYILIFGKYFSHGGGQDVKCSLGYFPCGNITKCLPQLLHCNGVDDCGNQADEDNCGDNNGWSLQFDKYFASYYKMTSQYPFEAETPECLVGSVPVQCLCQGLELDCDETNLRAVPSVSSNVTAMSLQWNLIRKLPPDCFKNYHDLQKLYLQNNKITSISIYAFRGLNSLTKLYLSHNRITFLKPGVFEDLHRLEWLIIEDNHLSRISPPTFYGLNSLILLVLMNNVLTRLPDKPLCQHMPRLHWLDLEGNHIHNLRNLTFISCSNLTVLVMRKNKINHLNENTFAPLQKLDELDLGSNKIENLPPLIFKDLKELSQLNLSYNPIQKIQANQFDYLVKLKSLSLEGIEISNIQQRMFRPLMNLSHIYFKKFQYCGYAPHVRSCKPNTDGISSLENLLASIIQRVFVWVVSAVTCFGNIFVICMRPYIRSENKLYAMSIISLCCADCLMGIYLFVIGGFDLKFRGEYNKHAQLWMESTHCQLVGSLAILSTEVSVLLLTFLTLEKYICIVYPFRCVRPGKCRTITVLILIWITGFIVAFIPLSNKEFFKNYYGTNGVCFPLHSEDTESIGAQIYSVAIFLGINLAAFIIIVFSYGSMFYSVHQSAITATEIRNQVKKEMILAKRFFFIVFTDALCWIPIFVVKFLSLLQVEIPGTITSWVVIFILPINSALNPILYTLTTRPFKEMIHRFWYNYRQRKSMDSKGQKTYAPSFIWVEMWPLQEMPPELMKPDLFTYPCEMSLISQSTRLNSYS
BRCA1 expr act: qHTS Assay to Identify Small Molecule Activators of BRCA1 Expression; 380,000 tested, 1.1% active; Potency, µM (doses to about 46.1 µM), for the others: top-dose activation, actives largely listed as activators; MCF7-BRCA1-FFLuc reporter, luminescence, 48 h; response scale: scaled: vehicle 0%, 10 µM genistein 100%; further: potency means the concentration at half of the fitted maximal effect; nearly all actives have a fitted effect of over 80% in size
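Reporter cells (MCF7, BRCA1 promoter-firefly luciferase) received library compounds across a concentration series for 48 h. End-point luminescence was measured and concentration-effect curves derived after normalization.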
Giardia killer: Small Molecules that selectively kill Giardia lamblia: qHTS; Giardia lamblia trophozoite viability; activity change, % at 7.66 µM, hits read low; 340,000 tested, 0.15% active; AID 540267, 2011; in the data active means activity change below about -80%; inconclusive means between about -30% and that limit;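 further: parasites exposed to compound for two days anaerobically before the ATP read; on the % scale 0 is the no-effect control and ±100 the full control effect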
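Giardia lamblia trophozoites (100 cells/well) were incubated with compounds for 48 h at 37 deg C under anaerobic conditions. Viability was read as ATP content by one-step luminescence after 15-30 min at room temperature.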
IL-2 act: qHTS of IL-2 Activators; IL-2 activation reporter assay, cell-based qHTS; stimulated with anti-CD3/CD4/CD28 beads; in transgenic mouse T cells; activation, % (series mostly up to about 46 µM); 360,000 tested, 0.065% active; in the data active means activation above about 50%; inconclusive means mostly about 30% to 49%; further: 0% is about no effect
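First, unstimulated transgenic mouse T cells were exposed to compound for 60 min. Next, anti-CD3/anti-CD4-coated beads with anti-CD28 were added. Finally, after 18 h at 37 degrees C, EGFP and DsRed were imaged.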
RXFP1 ag: qHTS Assay for Agonists of the Relaxin Receptor RXFP1; 370,000 tested, 0.3% active; HEK293T-RXFP1 cAMP TR-FRET, 30 min; response scale: percent of porcine relaxin response, buffer zero; Potency, µM (top dose mostly 57.5 µM), for inactives: at the top dose activation, most hits filed as activators; AID 2676, 2010; Relaxin receptor 1 (Homo sapiens), Q9HBX9; further: potency means the concentration at half of the fitted maximal effect; on the % scale 0 is the no-effect control and ±100 the full control effect; nearly all actives have a fitted effect of over 60% in size
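HEK293 cells stably expressing RXFP1, treated 30 min at 37C with compounds plus PDE4 inhibitor Ro 20174; cAMP measured by HTRF TR-FRET. Normalized to buffer and 29 nM porcine relaxin; EC50 by Hill fit.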
NPSR antag: qHTS Assay for Antagonists of the Neuropeptide S Receptor: cAMP Signal Transduction. Q6W5P4. CHO-NPSR cells, cAMP TR-FRET, antagonist mode. Potency, µM (titrated, usually from 38.3 µM), inactives show top-dose activity change, negative = inhibition, hits mostly inhibitors. 220,000 tested, 1% active. AID 1461, 2008; further: potency means the concentration at half of the fitted maximal effect; on the % scale 0 is the no-effect control and ±100 the full control effect; nearly all actives have a fitted effect of over 50% in size
An asterisk follows results filed as active; ? = inconclusive; / = not tested or not shown; ! = a repeat was not active; [ ] = dose if it differs, or a comment. Unless noted, the call rests on the fitted dose curve; in most records, active means well fitted curve in the direction sought with a large enough effect; inconclusive means small, poorly fitted or top-dose-only effect, or another doubt; inactive means no such curve, though single readings can be large; an effect the other way counts as inactive or inconclusive.

SMILES	RXFP1 antagonist	BRCA1 expr act	Giardia killer	IL-2 act	RXFP1 ag	NPSR antag
CCCCNC(=O)c1ccc(Cn2c(=S)[nH]c3c([nH]c4ccc(OC)cc43)c2=O)cc1	-85.1*	-80.2%	0.3	-0.2	3.5%	-56.7%
CC1CCc2nc(/C(C#N)=C/c3ccncc3)sc2C1 (stereo not given)	-18.5	11.2µM*	-22.6	-2.3	0.3%	-16.3%
O=C(Nc1ccccc1F)NC1CCCCCCC1	-5.1	3.55µM*	-8.3	-1.0	-0.2%	/
COc1ccc(N(Cc2cccs2)C(=O)COc2cccc(C)c2C)cc1	-71.7*	/	/	/	-0.3%	/
Cc1ccc(-c2cc(C(=O)NCc3cnn(C)c3C)c3cc(Br)ccc3n2)cc1	7.5	80.9%	-2.0	0.4	28.2µM*!	?
CN(C)c1ccc(/C=C/c2c([N+](=O)[O-])c(=O)n(C)c(=O)n2C)cc1	-1.0	-5.5%	?	1.6	6.2%	/
COc1ccc(NC(=O)CCS(=O)(=O)c2nc(-c3cccs3)cc(C(F)(F)F)n2)cc1	?	/	/	/	3.2%	/
CCOC(=O)c1cccc(NC(=O)c2cc(-c3ccc(Cl)s3)nc3ccccc23)c1	-2.6	/	/	/	9.1%	/
CCOC(=O)c1ccc2nc3c(cc2c1)CCS3	-11.4	10µM*	1.1	-4.8	2.2%	-4.7%[46.1 µM]
Cc1ccc(N=Cc2cc3c(cc2O)OC(N)=C(C#N)C3c2ccccc2)cc1 (stereo not given)	-68.8*	-91.0%	6.8	-1.1	-0.2%	?
COc1cc2nc(N3CCN(C)CC3)nc(NC3CCN(Cc4ccccc4)CC3)c2cc1OC	/	-38.9%	/	/	/	/
O=C(CNC(=S)NC(=O)C1CCCCC1)c1ccccc1	-3.9	6.31µM*	-2.3	1.4	?	-39.0%
O=C(CN1C(=O)/C(=C/c2ccc(F)cc2)SC1=S)NC1CCS(=O)(=O)C1 (stereo not given)	-67.3*	11.4%	-1.8	-1.0	-2.6%	/
O=C(NCC1CCCO1)c1ccc(Cn2c(=S)[nH]c3ccccc3c2=O)cc1 (stereo not given)	?	7.0%	4.4	-0.9	3.9%	-0.1%
COc1ccc(S(=O)(=O)NCCc2csc(-c3cccc(F)c3)n2)cc1OC	-9.0	/	/	/	0.3%	/
Cc1nn(CCc2nn[nH]n2)c2nc(-c3ccc(C4CCCCC4)cc3)cc(C(F)(F)F)c12	-17.8	-82.3%	9.4	-2.4	-0.2%	12.6µM*
COc1ccc(-c2cc(-c3cccs3)c(C#N)c(SCC(=O)NCc3ccco3)n2)cc1	-9.5	-72.8%	8.7	-0.7	9.8%	-7.2%[46.1 µM]
Cc1nc2ccc(C(=O)OC(C)C(=O)c3c(C)[nH]c4ccccc34)cc2nc1C (stereo not given)	/	14.5%	/	/	/	/
CC1CCCN(C(=O)c2ccc([N+](=O)[O-])o2)C1 (stereo not given)	0.8	-8.8%	-84.3*	-2.8	0.3%	/
COc1ccc(C(=O)Nc2cc([N+](=O)[O-])ccc2N2CCCC2)cc1	-28.8	-30.3%	2.8	-0.4	-0.3%	-24.0%
CC(C)OC(=O)c1c(N)n(CCCN2CCOCC2)c2nc3ccccc3nc12	4.8	-3.9%	-5.8	0.4	1.1%	-6.3%[46.1 µM]
CN1CCN(/N=C/c2ccc(Br)cc2)CC1	4.5	5.62µM*	-22.8	-0.6	0.2%	9.8%
COc1ccc2c3c(c(=O)oc2c1)C1O[C@](c2ccsc2)(Cc2cc(C#N)ccc21)O3	/	/	/	/	-0.5%[11.5 µM]	/
Cc1cccc2cc3c(nc12)SC(=NCC1CCCO1)N(Cc1ccco1)C3 (stereo not given)	-19.6	-37.0%	-20.4	-3.7	3.4%	10µM*
Cc1ccc(C(=O)NC(=S)N(C)C2CCCCC2)cc1	-0.5	8.91µM*	13.4	-1.5	2.6%	/
SMILES	RXFP1 antagonist	BRCA1 expr act	Giardia killer	IL-2 act	RXFP1 ag	NPSR antag
CCC(Oc1ccc(F)cc1)C(=O)Nc1cc(-c2ccc(C)cc2)no1 (stereo not given)	?	/	/	/	-1.2%	/
COc1ccc(OCC(=O)Nc2nc3c(s2)CCCC3)cc1	8.5	60.4%	2.7	-0.5	1.1%	/
O=C(Nc1nc(-c2cccs2)c(C(=O)C(F)(F)F)s1)c1ccccc1	/	-30.5%	-3.0	1.3	9.1%	-37.4%
O=C(Nc1ccc(NC(=O)c2ccco2)nc1)c1ccco1	-3.3	-22.0%	?	-0.2	1.2%	6.8%
COc1cccc(/C=C/C(=O)OCC(=O)NCCC2=CCCCC2)c1OC	-0.2	6.4%	-13.3	-0.5	/	/
Cc1ccccc1OCC(=O)NCC(=O)OCC(=O)c1ccc(F)cc1	/	-7.5%	10.8	/	/	/
COc1cccc(C=C2Cc3ccccc3C2=O)c1	/	24.9%	/	0.0	/	/
CCSc1nnc(Nc2ccccc2)s1	-5.0	11.2µM*	24.1	-2.4	1.3%	13.7%[7.67 µM]
C=CCn1c(=O)[nH]c2cc(C(=O)N3CC=C(c4ccccc4)CC3)ccc2c1=O	-72.3*	-22.9%	-8.5	-0.2	1.2%	-16.1%
COc1ccc(CCN2C(=O)c3[nH]nc(-c4ccccc4O)c3C2c2cccc(Cl)c2)cc1 (stereo not given)	-4.5	-88.6%	24.3	-0.8	3.0%	?
Cc1ccc(OCC(=O)NC(=S)Nc2ccccn2)c(Br)c1	-3.4	11.2µM*	?	-1.8	0.9%	/
CC[N+]1(CC(=O)c2cccs2)CCCCC1	/	-3.8%	/	/	/	/
CCCCCCCCCCCCOC(=O)N1CCN(/[N+]([O-])=N/Oc2ccc([N+](=O)[O-])cc2[N+](C)=O)CC1	/	9.9%	/	/	/	/
COc1ccc(Nc2nc3ccccc3n2C)cc1	10.4	5.62µM*	-22.8	-0.4	-4.4%	/
COc1cc(N(C)C)c(OC)cc1/C=C1\C=Cc2ccccc21	/	58.2%	/	/	/	/
COc1cc(/C=C2\SC(=Nc3ccccc3)N(CCc3c[nH]c4ccccc34)C2=O)ccc1OC(C)C(=O)O (stereo not given)	-16.6	-17.7%	-18.5	0.1	-2.5%	?
Nc1nnc(-c2ccc(Cl)cc2Cl)s1	-15.6	10µM*	34.4	3.1	1.2%	-22.6%
COC(=O)c1ccc(CCc2cc(O)c(Br)cc2O)cc1	-96.5*	-35.7%	11.0	-0.8	/	/
O=C(N/N=C/c1ccccc1C(=O)O)c1cc(-c2ccc3c4c(cccc24)CC3)n[nH]1	-65.2*	37.5%	-8.3	1.4	0.2%	5.1%
CN(C)c1ccc(NC(=O)CCSc2nc(-c3ccco3)cc(C(F)(F)F)n2)cc1	-12.0	/	/	/	2.8%	/
CCOC(=O)N1CCc2c(sc3c2c(=O)n(CCc2ccccc2)c(=O)n3Cc2cc(C)ccc2C)C1	8.7	/	/	/	-0.1%	/
COc1ccc(N(Cc2cccs2)C(=O)COc2cc(C)c(Cl)c(C)c2)cc1	-69.2*	/	/	/	-1.8%	/
C=CCn1c2ccccc2c(=O)c2cc(C#Cc3ccccn3)ccc21	/	8.91µM*	-3.5	-0.4	0.3%	/
CCN(CC)CCCNC(=O)c1nn(C)c2c1CSc1ccccc1-2	-6.8	/	/	/	0.8%	/
Cc1ccc(C(=O)Nc2cccc(C(F)(F)F)c2)cc1NC(=O)c1csc(-c2ccncc2)n1	9.6	-24.5%	2.5	-3.3	3.6%	-31.9%
COc1ccc(N2CCCC2)c(NC(=O)c2ccc([N+](=O)[O-])o2)c1	2.5	-68.8%	-85.9*	1.3	-0.6%	/
CCC1CCCCN1C(=O)CSc1nnc(-c2ccc(Cl)s2)o1 (stereo not given)	-11.2	68.8%	1.3	0.2	7.2%	?
